The campaign covered roughly 87,000 compounds. About 540 (0.62%) were called active. How the calls were made is not given here. For the sample, actives were picked, then their nearest neighbours and some compounds at random. Measured potencies and affinities stand elsewhere.

Drawing on PubChem BioAssay AID618 (Sanford-Burnham Center for Chemical Genomics, 2007), this text covers outcome for 74 compounds.

A short description of this assay: MT1-MMP gene expression reporter suppression – cell-based, luciferase reporter, luminescence (AID 618).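 Further: actives suppress MT1-MMP promoter-driven transcription so potencies describe inhibitors.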 As to conditions: MT1-MMP promoter luciferase reporter cells. A general note: Reporter assays use an easily measured gene product as a stand-in for the process of interest.
For the compound `Cn1c(=O)c2c(nc(SCC(=O)NCc3ccc4c(c3)OCO4)n2Cc2ccc(F)cc2)n(C)c1=O`, the call was inactive.
The result for `Cc1cc(NC(=O)CS(=O)(=O)c2cn(Cc3ccc(F)cc3)c3ccccc23)no1` reads “inactive”; that for `O=C(Nc1ccc(S(=O)(=O)N2CCOCC2)cc1)c1cccs1`, “inactive”.
In the case of `Cc1ccc(-n2c(C)cc(/C=c3/sc4nc5ccccc5n4c3=O)c2C)cc1`, the call was inactive.
As for `c1ccc(-c2nnc(-c3cccc(-c4nnc(-c5ccccc5)o4)c3)o2)cc1`, the result was inactive.
As to `CCOC(=O)c1c(NC(=O)CN(CC)CC)sc2c1CCC2`, the compound was classed as inactive.
Consider `CCCCn1c(C(C)NC(=O)c2cccs2)nc2ccccc21` (centres undefined), for which the compound was classed as inactive.
The result for `CN1C=CC(=C2C(=O)c3ccccc3C2=O)C=C1` reads “inactive”; that for `Cc1cc2oc(=O)cc(CN3CCC(C)CC3)c2cc1Cl`, “inactive”.
Take `O=C(Cc1n[nH]c(=O)c2ccccc12)OCC(=O)c1ccc2c(c1)OCCO2`: the outcome was active.
In the case of `COC(=O)c1ccccc1NC(=O)Cn1c(=O)oc2ccc(Cl)cc21`, the compound was classed as inactive.
Consider `O=C(Nc1ncc(Cc2ccccc2)s1)C1COc2ccccc2O1` (centres undefined), for which the outcome was inactive.
Take `Cc1cc(C)c(S(=O)(=O)N2CCC(C(=O)NCc3ccco3)CC2)c(C)c1`: the outcome was inactive.
The result for `Cc1csc2ncc(C(=O)Nc3ccc(C(F)(F)F)cc3)c(=O)n12` reads “inactive”; that for `CCOC(=O)CSc1nnc(CNC(=O)c2ccc(OC)cc2OC)n1-c1ccc(OC)cc1`, “inactive”; that for `COc1ccc(C(=O)NCCC2=CCCCC2)cc1OC`, “inactive”.
To `CN(C(=O)c1ccco1)c1nnc(C23CC4CC(CC(C4)C2)C3)s1` belongs “inactive”; to `Cc1cc(NCCCn2ccnc2)n2nc(C)c(-c3ccccc3)c2n1`, “inactive”; to `CCOc1ccc(OCc2ccc(C(=O)N3CCOCC3)cc2)cc1`, “inactive”.
For `O=C(C1CCCN(Cc2ccccc2Br)C1)N1CCCCC1` (centres undefined), the compound was called inactive.
In the case of `COc1ccc(OC(C)C(=O)N2CC(C)OC(C)C2)cc1` (centres undefined), the compound was called inactive.
With `CCOC(=O)c1ccc(NC(=O)N2CCc3ccccc32)cc1`, the compound was called inactive.
Take `CCCS(=O)(=O)c1nnnn1-c1cccc(OC)c1`: the call was active.
The result for `C(=N\n1cnnc1)/c1ccc(OCc2cccc3ccccc23)cc1` reads “inactive”; that for `Clc1ccc(-c2nnc(NC3=NCCCCC3)o2)cc1`, “active”; that for `O=C(OCc1ccccn1)c1ccc(COc2ccccc2Cl)o1`, “inactive”.
On to `CCOC(=O)CSc1nnc(N)s1`, for which the compound was classed as inactive.
For `Cc1ccc(C(=O)N(c2ccccn2)C(C)c2ccco2)cc1` (centres undefined), the compound was classed as inactive.
Turning to `O=C(O)C1CCCCC1C(=O)NC1CCCCC1` (centres undefined), the compound was called inactive.
In the case of `CCCCN1CC(C(=O)NCc2ccc(C)cc2)CC1=O` (centres undefined), the compound was called inactive.
In the case of `O=C(Nc1ccncc1)C1COc2ccccc2O1` (centres undefined), the outcome was inactive.
For `COc1oc(-c2ccc(Cl)cc2)nc1C(F)(F)F`, the call was inactive.
The result for `O=C(CCN1C(=O)COc2ccccc21)NCc1cccnc1` reads “inactive”.
As to `COC(=O)CNC(=O)[C@@]1(C)C=C[C@@H](Cc2ccccc2)N1C(=O)OC`, the result was active.
For the compound `C=CS(=O)(=O)c1ccc(Oc2ccc(S(=O)(=O)C=C)cc2)cc1`, the call was active.
As for `Cc1nc(-c2cccc(NC(=O)c3cccs3)c2)cs1`, the compound was called inactive.
On to `COC(=O)C(C)Sc1ncnc2c1nnn2-c1ccc(F)cc1` (centres undefined), for which the compound was classed as inactive.
With `COC(=O)c1cccc(NC(=O)c2cnoc2C)c1`, the result was inactive.
As for `CCOc1ccc(C2=Nn3c(nnc3-c3ccc(OC)cc3)SC2)cc1`, the result was inactive.
`Nc1ccc2nc(-c3ccccc3)[nH]c2c1`: the compound was called inactive.
On to `CCOc1cccc2cc(-c3cn4cc(C)ccc4n3)c(=O)oc12`, for which the compound was called active.
For the compound `Cc1occc1-c1nc(-c2ccccn2)no1`, the compound was classed as inactive.
As for `O=C(O)CCCn1c(=O)[nH]c2ccccc2c1=O`, the compound was classed as inactive.
`Cc1ccc(NC2=NCCC2)cc1Cl`: the result was inactive.
For the compound `COc1ccc2c(=O)c(-c3nc(C)cs3)coc2c1`, the result was active.
As for `O=C(CC1(O)C(=O)Nc2ccccc21)c1ccc(-n2cccc2)cc1` (centres undefined), the compound was classed as inactive.
Regarding `C=CCn1c(/N=C/c2ccc(N(C)C)cc2)nc2ccccc21`, the outcome was inactive.
With `CCOC(=O)c1cnc(SCC(=O)c2ccc(C)cc2)nc1N`, the call was inactive.
For `Cn1c(=O)c2c(nc(NCCc3ccccc3)n2Cc2ccc(F)cc2)n(C)c1=O`, the call was inactive.
`Oc1ccc(Nc2nc3ccccc3nc2Nc2ccc(O)cc2)cc1`: the call was inactive.
For the compound `CCOC(=O)c1[nH]c(C)c(C(=O)Nc2ccccc2F)c1C`, the outcome was inactive.
Take `O=C(Nc1nc2ccccc2[nH]1)C1CCCO1` (centres undefined): the call was inactive.
For the compound `CCCCNC(=O)n1c(SC)nc2ccccc21`, the outcome was inactive.
To `COc1ccc(CCNC(=O)Cn2cnc3c(nnn3Cc3ccccc3F)c2=O)cc1OC` belongs “inactive”; to `CCn1c(SCC(=O)N2CCN(c3ccc(F)cc3)CC2)nc2ccccc2c1=O`, “inactive”.
The result for `Cc1ccc(-c2nc3cc(NS(=O)(=O)c4ccc(C)cc4)ccc3o2)cc1` reads “inactive”.
Consider `COc1ccc(CCn2c(C)cc3c(c2=O)C(c2ccc4c(c2)OCO4)C(C#N)=C(N)O3)cc1OC` (centres undefined), for which the result was inactive.
Consider `CCOC(=O)CS(=O)(=O)c1nc(-c2ccc(F)cc2)cc(C(F)(F)F)n1`, for which the compound was called active.
In the case of `CCOC(=O)c1oc2ccccc2c1CSc1nnnn1-c1ccc(C)cc1`, the outcome was inactive.
In the case of `CC(C)(C)c1cc(NCCCn2ccnc2)n2ncc(-c3ccc(Cl)cc3)c2n1`, the call was inactive.
`O=S(=O)(Nc1cccc2c1ccc1cccn12)c1cccs1`: the compound was classed as inactive.
With `Cc1cc(C(=O)NCCN2CCN(c3cccc(Cl)c3)CC2)n(-c2ccccc2)n1`, the result was active.
For the compound `Nc1ccc2oc(-c3cccs3)nc2c1`, the result was inactive.
The result for `O=C(/C=C/Nc1ccccc1)c1ccccc1` reads “inactive”.
Turning to `c1cc(-c2noc(-c3ccc4c(c3)OCO4)n2)ccn1`, the compound was classed as inactive.
In the case of `O=C(CSc1nnc(Cc2ccccc2)o1)NC1CCCCC1`, the call was inactive.
`O=C(c1cccc(Cl)c1)N1CCN(c2ccccn2)CC1`: the call was inactive.
Turning to `CCCCCOC(=O)CSc1n[nH]c(=O)[nH]c1=O`, the outcome was inactive.
For `O=C(CSc1nc2ccccc2[nH]1)Nc1cc(C(F)(F)F)ccc1N1CCOCC1`, the call was inactive.
For `Cc1ccc(-n2nc3c(c2NC(=O)c2c(-c4ccccc4Cl)noc2C)CS(=O)(=O)C3)c(C)c1`, the call was inactive.
Take `Cc1cc(N2CCCCC2)n2ncc(-c3ccccc3)c2n1`: the call was inactive.
In the case of `NC(=O)c1ccccc1N/C=C/C(=O)c1ccccc1`, the compound was called active.
Regarding `c1ccc2c(-c3nc(-c4ccncc4)no3)cccc2c1`, the compound was called inactive.
The result for `CC(C)(C)C(=O)NC1CCN(S(C)(=O)=O)CC1` reads “inactive”.
